Each structure is given as a SMILES string. Unmarked numbers belong to inactive results. Records with an inconclusive call do not appear. The source made the active and inactive calls. Unless noted, calls come from the whole dose curve.

Assay [1] in a line: qHTS to identify inhibitors of the type 1 interferon - major histocompatibility complex class I in skeletal muscle: primary screen against the NCATS LOPAC collection (AID 1347405; active = well fitted curve in the direction sought with a large enough effect; an effect the other way counts as inactive or inconclusive;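 note: lytic HiBiT luminescence reporting HLA-B protein level; % is set by controls: 0 for no effect and ±100 for the full control effect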). The method, boiled down: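 Immortalized human C25cl48 myoblasts with HiBiT knocked into endogenous HLA-B*08:01 were stimulated with 4.0 ng/ml IFN-beta and given compounds in a 7-point, 1:4.3 titration from 46 uM final; after 24 hrs, lytic HiBiT luminescence was read.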
A general note: qHTS replaces the single test concentration by a dilution series.

The nature of assay [2]: qHTS for inhibitors of adenylyl cyclases using a fission yeast platform: a pilot screen against the NCATS LOPAC library (AID 1347410; active = well fitted curve in the direction sought with a large enough effect; an effect the other way counts as inactive or inconclusive;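 note: plate controls were DMSO vehicle for no effect and DPI positive control for full effect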). The procedure, abridged: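 Growth medium went into the plates first, then compounds were pinned (final up to 57 µM), then CHP2027 yeast were added. Plates were incubated overnight (18 h) at 30C in the dark, and GFP was measured by laser scanning cytometry.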

The nature of assay [3]: Validation qHTS assay for inhibitors of Activation Induced Cytidine Deaminase (AID): UDG Counterscreen signal (AID 1347427; active = well fitted curve in the direction sought with a large enough effect; an effect the other way counts as inactive or inconclusive; note: 0% is about no effect). The method, boiled down:
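Counterscreen read of UDG activity (2 U/mL, 4/3x) in the FRET deamination format with AID (1 uM, 4/3x), DJC20/DJC23 substrates (250 nM, 4x), 4 h at room temperature. NaOH stop, fluorescence at 560 ex/665 em.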

Assay [4] concerns the target Single-stranded DNA cytosine deaminase (Homo sapiens) (UniProt Q9GZX7). The assay can be described thus: Validation qHTS assay for inhibitors of Activation Induced Cytidine Deaminase (AID): AID signal (AID 1347429; active = well fitted curve in the direction sought with a large enough effect; an effect the other way counts as inactive or inconclusive; note: potency is the fitted concentration of half-maximal effect; for activity change, negative = inhibition: % is set by controls: 0 for no effect and ±100 for the full control effect). The method, boiled down:
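AID and UDG were combined and compounds added at final up to 114 uM, then DJC20/DJC23 FRET substrate was added for 4 hr at room temperature. NaOH was then added for 30 min before fluorescence was read at 540/590 nm.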

Assay [5] is described as follows: Primary qHTS for inhibitors of SARS-S pseudo-typed particle cell entry (AID 1479145). For activity change, negative = inhibition: series mostly up to about 57 µM; % is set by controls: 0 for no effect and ±100 for the full control effect. Note: nearly all actives have a fitted effect of over 45% in size. The conditions noted are these: outcome: dose series up to 57.1 µM unless noted.
Assay [6] is described as follows: Primary qHTS for Huh7 cytotoxicity: counterscreen for inhibitors of MERS-S pseudotyped particle cell entry (AID 1479147). Particulars: outcome: dose series up to 57.1 µM unless noted.
Assay [7] is described as follows: Primary qHTS for inhibitors of MERS-S pseudo-typed particle cell entry (AID 1479149). For activity change, negative = inhibition: series mostly up to about 57 µM; % is set by controls: 0 for no effect and ±100 for the full control effect. Note: nearly all actives have a fitted effect of over 60% in size. Particulars: outcome: dose series up to 57.1 µM unless noted.

Single-stranded DNA cytosine deaminase (Homo sapiens), sequence (Q9GZX7 whole entry, looked up): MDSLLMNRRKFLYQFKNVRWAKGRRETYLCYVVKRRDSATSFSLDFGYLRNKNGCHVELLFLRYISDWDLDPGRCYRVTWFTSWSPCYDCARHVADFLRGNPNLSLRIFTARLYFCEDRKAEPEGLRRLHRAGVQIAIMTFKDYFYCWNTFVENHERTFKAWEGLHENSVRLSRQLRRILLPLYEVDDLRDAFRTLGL

Take `CC(N)Cc1c[nH]c2ccc(O)cc12` (centres undefined): the Potency entry in assay [1], in assay [3] and in assay [4] was “inactive” each time. In addition, in assay [2], the compound was classed as inactive.
Regarding `CN1CCC[C@@H]1Cc1c[nH]c2ccc(Nc3ncccc3[N+](=O)[O-])cc12`, the outcome in assay [2] was inactive.
For `Ic1ccccc1CNC1C2CCN(CC2)C1C(c1ccccc1)c1ccccc1` (centres undefined), the compound was called inactive in assay [2]. Further, the Potency result in assay [3] and in assay [4] was “inactive” each time.
As for `CN1CC[C@@]2(C)c3cc(O)ccc3N(C)C12` (some centres undefined), the Potency entry in assay [1] is “inactive”. Besides, in assay [2], the call was inactive. The Potency in assay [4] was 12.6 µM (active).
Take `CCCN(CCC)C1Cc2cc(OC)c(OC)cc2C1`: the Potency entry in assay [1], in assay [3] and in assay [4] was “inactive” throughout. For the same compound, in assay [2], the call was inactive.
Consider `CN1C2CCC1CC(OC(c1ccccc1)c1ccccc1N)C2` (centres undefined), for which the Potency result in assay [1], in assay [3] and in assay [4] was “inactive” in each case. Further, in assay [2], the compound was called inactive.
As for `CCCCCCCCCCCCCC(=O)O[C@@H]1[C@@H](C)[C@@]2(O)[C@@H](C=C(CO)C[C@@]3(O)C(=O)C(C)=C[C@@H]23)C2C(C)(C)[C@@]21OC(C)=O` (some centres undefined), in assay [2], the outcome was inactive. Further, the Potency entry in assay [3] and in assay [4] was “inactive” in each case.
In the case of `NCC(CP(=O)(O)O)c1ccc(Cl)cc1` (centres undefined), the Potency entry in assay [1], in assay [3] and in assay [4] was “inactive” each time. The compound was called inactive in assay [2].
As to `N#C/C(=C/c1ccc(O)c(O)c1)C(N)=S`, the Potency entry in assay [1], in assay [3] and in assay [4] was “inactive” each time. Further, the compound was called inactive in assay [2].
With `NC(=O)CI`, the Potency result in assay [1], in assay [3] and in assay [4] was “inactive” throughout. The call in assay [2] was inactive.
As for `COc1ccc(OC)c(C(O)C(C)N)c1` (centres undefined), the Potency entry in assay [1], in assay [3] and in assay [4] was “inactive” each time. The outcome in assay [2], in assay [5], in assay [6] and in assay [7] was inactive.
For `CCCN(CCC)CCc1ccc(O)c(O)c1`, the Potency result in assay [1], in assay [3] and in assay [4] was “inactive” in each case. Also, the compound was called inactive in assay [2].
`O=[N+]([O-])c1ccc2nc(N3CCNCC3)ccc2c1`: in assay [2], the compound was classed as inactive.
`C[C@]12CCC(=O)C=C1C=C[C@@H]1[C@@H]2CC[C@@]2(C)[C@H]1CC[C@@]2(O)CCC(=O)O`: the outcome in assay [6] and in assay [7] was inactive.
In the case of `C[C@]12CC[C@H]3[C@@H](CCC4=C(O)C(=O)CC[C@@H]43)[C@@H]1CC[C@@H]2OC(=O)CCC1CCCC1`, the compound was called inactive in assay [6] and in assay [7].
Regarding `CCC1(C)CC(=O)NC(=O)C1`, the outcome in assay [5] and in assay [6] was “inactive [at 114 µM]” in each case. Also, the call in assay [7] was inactive.
`CC[N+](C)(CC)CCOC(=O)C(O)(c1ccccc1)c1ccccc1`: the compound was classed as inactive in assay [5], in assay [6] and in assay [7].
On to `O=C(NCNC(=O)NC1C(=O)NC(=O)N1CO)NC1C(=O)NC(=O)N1CO` (centres undefined), for which the outcome in assay [5], in assay [6] and in assay [7] was inactive.
Turning to `CC(C)(O)[C@@H]1[C@H]2OC(=O)[C@@H]1[C@]1(O)C[C@H]3O[C@]34C(=O)O[C@H]2[C@]14C`, the outcome in assay [5], in assay [6] and in assay [7] was inactive.
As for `O=[N+]([O-])C(Br)(CO)CO`, the compound was called inactive in assay [5], in assay [6] and in assay [7].
`CCN(CC)C(=O)N[C@H]1C[C@@H]2c3cccc4[nH]cc(c34)C[C@H]2N(C)C1`: the result in assay [6] and in assay [7] was inactive.
On to `CCC1C(C)=NN=C(c2ccc(OC)c(OC)c2)c2cc(OC)c(OC)cc21` (centres undefined), for which the compound was classed as inactive in assay [5], in assay [6] and in assay [7].
With `CCCCCCCCCC(=O)O[C@H]1CC[C@H]2[C@@H]3CCC4=CC(=O)CC[C@]4(C)[C@H]3CC[C@]12C`, the result in assay [5], in assay [6] and in assay [7] was inactive.
`O=C1OC2(c3cc(Br)c(O)cc3Oc3c2cc(Br)c(O)[c]3[Hg])c2ccccc21` (centres undefined): the call in assay [7] was inactive.
`O=[N+]([O-])c1cc(I)c(O)c(I)c1`: the result in assay [5], in assay [6] and in assay [7] was inactive.
`O=[N+]([O-])c1ccccc1`: the outcome in assay [5], in assay [6] and in assay [7] was inactive.
On to `Cc1ccccc1-n1c(CF)nc2ccc(N)cc2c1=O`, for which the outcome in assay [6] and in assay [7] was inactive.
Take `CCCCNCC(O)c1ccc(O)cc1` (centres undefined): the compound was classed as inactive in assay [5], in assay [6] and in assay [7].
In the case of `C[C@@H]([C@H](O)c1ccccc1)N(C)C`, the result in assay [5], in assay [6] and in assay [7] was inactive.
With `CCOC(=O)c1ccccc1C(=O)OCC`, the result in assay [5], in assay [6] and in assay [7] was inactive.
On to `O=C(OCCN1CCCCC1)C(O)(c1ccccc1)c1ccccc1`, for which the result in assay [5], in assay [6] and in assay [7] was inactive.
Take `O=P(O)(O)C(Cl)(Cl)P(=O)(O)O`: in assay [5], the activity change, negative = inhibition was -10.6% [at 5.34 µM]. In addition, the outcome in assay [6] and in assay [7] was “inactive [at 5.34 µM]” each time.
Take `CC(C)CCC(=O)O[C@H]1CC[C@H]2[C@@H]3CCC4=CC(=O)CC[C@]4(C)[C@H]3CC[C@]12C`: the outcome in assay [5], in assay [6] and in assay [7] was inactive.
Take `CCCCC[C@@H](O)C1C(=O)OC(C)[C@H](O)/C=C/C=C/C=C/C=C/C=C(\C)C(O)C(O)C(O)C[C@H](O)C[C@H](O)C[C@H](O)C[C@H](O)C[C@@H]1O` (some centres undefined): the result in assay [5], in assay [6] and in assay [7] was inactive.
Regarding `CCCC(=O)OC(C(Cl)(Cl)Cl)P(=O)(OC)OC` (centres undefined), the compound was classed as inactive in assay [6]. Moreover, the outcome in assay [7] is “inactive [at 114 µM]”.
For `FC(F)OC(F)(F)C(F)Cl` (centres undefined) the same measures were “inactive” and “inactive”.
On the same counts, the results for `CCCCCCC(=O)O[C@H]1CC[C@H]2[C@@H]3CC[C@H]4CC(=O)C=C(C)[C@]4(C)[C@H]3CC[C@]12C` are “inactive” and “inactive”.
For the compound `O=c1[nH]cc(N(CCCl)CCCl)c(=O)[nH]1`, the outcome in assay [5], in assay [6] and in assay [7] was “inactive [at 114 µM]” in each case.
Consider `CCOc1ccc2c3c1O[C@H]1[C@@H](O)C=C[C@H]4[C@@H](C2)N(C)CC[C@@]341`, for which the call in assay [6] and in assay [7] was inactive.
In the case of `O=S(=O)(O)c1cc(O)ccc1O`, the call in assay [5], in assay [6] and in assay [7] was inactive.
For the compound `Oc1ccc2c3c1O[C@H]1[C@@H](O)CC[C@@]4(O)[C@@H](C2)N(CC2CCC2)CC[C@]314`, the outcome in assay [6] and in assay [7] was inactive.
Turning to `C[C@@H](CO)NC(=O)[C@@H]1C=C2c3cccc4[nH]cc(c34)C[C@H]2N(C)C1`, the result in assay [5], in assay [6] and in assay [7] was inactive.
`ClC1C(Cl)C(Cl)C(Cl)C(Cl)C1Cl` (centres undefined): the compound was classed as inactive in assay [6] and in assay [7].
With `CCNCC(O)c1cccc(O)c1` (centres undefined), the compound was called inactive in assay [6] and in assay [7].
For `O=C/C=C/c1ccccc1`, the compound was called inactive in assay [5], in assay [6] and in assay [7].
With `CCC1(CC)C(=O)NC(=O)N(C)C1=O`, the outcome in assay [6] and in assay [7] was inactive.
With `C/C(=C\c1csc(C)n1)[C@@H]1C[C@@H]2O[C@]2(C)CCC[C@H](C)[C@H](O)[C@@H](C)C(=O)C(C)(C)[C@@H](O)CC(=O)O1`, the outcome in assay [5], in assay [6] and in assay [7] was inactive.

The values are drawn from PubChem BioAssay (NCATS).
